Compound activity deposited in PubChem BioAssay by National Center for Advancing Translational Sciences (NCATS).
AmpC no deterg = AmpC beta-lactamase inhibition without detergent; Potency, µM (titrated, usually from 57.1 µM), most hits filed as inhibitors; AmpC nitrocefin hydrolysis, absorbance 480 nm, 0.0001% Triton; 0.52% of 330,000 active; P00811; note: nearly all actives have a fitted effect of over 20% in size
Target sequence (P00811 whole entry, looked up): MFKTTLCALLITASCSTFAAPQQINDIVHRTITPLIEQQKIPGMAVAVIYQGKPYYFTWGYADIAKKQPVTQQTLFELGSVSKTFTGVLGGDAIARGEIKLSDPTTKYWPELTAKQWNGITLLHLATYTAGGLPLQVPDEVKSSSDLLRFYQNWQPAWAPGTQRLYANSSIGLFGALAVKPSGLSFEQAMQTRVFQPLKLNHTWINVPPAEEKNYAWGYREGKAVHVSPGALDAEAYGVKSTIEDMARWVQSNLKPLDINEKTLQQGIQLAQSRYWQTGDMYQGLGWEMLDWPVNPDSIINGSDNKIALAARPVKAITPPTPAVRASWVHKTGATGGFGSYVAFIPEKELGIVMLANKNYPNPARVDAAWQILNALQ
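20 mM phosphate pH 7.0 + 0.01% (detergent screen) or 0.0001% Triton X-100; 5.3 nM AmpC reagent; cpd preinc 15 min RT; nitrocefin (800 uM stock) to start; A480 q20 s × 4 min; Activity was normalised to no-enzyme and no-compound control wells.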
Sm TGR block = inhibitors of Schistosoma mansoni thioredoxin glutathione reductase. Q962Y6. Potency, µM (highest dose often 114 µM), actives largely listed as inhibitors. purified TGR, DTNB reduction, TNB absorbance 405 nm. 3% of 360,000 active; note: nearly all actives have a fitted effect of over 60% in size
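TGR 20 nM + NADPH 100 uM (dispensed conc.), cpd preinc 15 min RT; start with NADPH (500 uM addition) then DTNB (15 mM addition). Kinetic TNB absorbance, 405 nm filter. Four-parameter Hill fit across titration.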
AmpC inh detg = blocks E. coli AmpC beta-lactamase in detergent assay; P00811; AmpC hydrolysis of nitrocefin, absorbance 480 nm, 0.01% Triton; Potency, µM (top dose mostly 114 µM), hits mostly inhibitors; 0.041% of 370,000 active; AID 485294; note: nearly all actives have a fitted effect of over 25% in size
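AmpC (5.3 nM in the dispensed reagent) in 20 mM phosphate pH 7.0 with 0.01% (detergent screen) or 0.0001% Triton X-100 was preincubated with compounds for 15 min at room temperature. Nitrocefin was then added from an 800 uM solution, and hydrolysis was followed at 480 nm.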
Each line names hits and unclear results; the compound was inactive in the other large screens. Hits are enriched below; roughly 3.3% of the tested compounds scored in any of these assays. Calls come from the whole dose curve; as a rule, active = well fitted curve in the direction sought with a large enough effect; inconclusive = small, poorly fitted or top-dose-only effect, or another doubt; inactive = no such curve, though single readings can be large; an effect the other way counts as inactive or inconclusive.

COc1ccc(C(=O)Nc2sc3c(c2C(=O)NCc2ccco2)CCCC3)cc1OC	none
COc1cccc(NC(=O)C2CC(=O)N(Cc3ccco3)C2)c1 (stereo not drawn)	none
COc1ccc(NC(=O)C2C3C=CC(O3)C2C(=O)O)cc1 (stereo not drawn)	Sm TGR block 45µM, AmpC inh detg inconclusive
Cc1ccc(-c2cc(C(=O)N3CC(C)CC(C)C3)c3ccccc3n2)o1 (stereo not drawn)	Sm TGR block 22µM
COc1ccccc1Nc1nc(N)nc(CN2CCCCCC2)n1	Sm TGR block 31.6µM
CCOC(=O)c1ccc(NC(=O)c2ccc(NC(=O)c3ccccc3)cc2)cc1	none
O=C(CSc1nnc(SCc2ccccc2)s1)N/N=C/C=C/c1ccccc1[N+](=O)[O-]	none
COc1ccc(CCNC(=O)Cn2c(=O)n(-c3cc(OC)c(OC)c(OC)c3)c(=O)c3ccccc32)cc1OC	none (no result: AmpC no deterg)
O=C(CCS(=O)(=O)c1ccc(Br)cc1)Nc1ccccn1	Sm TGR block 3.2µM
CCOC(=O)C(=CNc1ccccc1N1CCOCC1)C(=O)OCC	none
O=C1NCCN(Cc2ccc(F)cc2)C1CC(=O)N1CC=C(c2ccccc2)CC1 (stereo not drawn)	Sm TGR block 35µM
Cc1ccc(-n2nc(C)c3c2OC(N)=C(C#N)C3c2ccc(C)o2)cc1 (stereo not drawn)	Sm TGR block 22µM
O=C(CCS(=O)(=O)c1ccc2c(c1)NC(=O)CS2)NCCc1ccc(Cl)cc1	Sm TGR block inconclusive
O=C(NC(=S)Nc1ccc(Cl)cc1)c1ccccc1	Sm TGR block inconclusive
C#CCOCCOCCOCCNc1nc(N2CCN(C(=O)C(Cc3cc4ccccc4[nH]3)n3cc(C(N)Cc4ccc(O)cc4)nn3)CC2)nc(N2CCN(C(=O)C(CCC(=O)O)n3cc(C(N)C(C)CC)nn3)CC2)n1 (stereo not drawn)	none
CC(=O)c1sc(NC(=O)C2CC(=O)N(Cc3ccco3)C2)nc1-c1ccccc1 (stereo not drawn)	none
COc1cc(C2C(C#N)=C(N)Oc3cc(C)n(CC4CCCO4)c(=O)c32)cc2c1OCO2 (stereo not drawn)	Sm TGR block 45µM
CCCOc1ccc(C(C)(O)CN2CCOCC2)cc1 (stereo not drawn)	none
Cn1nccc1CNC(=O)c1c(Cl)cnn1C	AmpC inh detg inconclusive
Cc1c(Cl)cccc1-n1ncc(C(=O)NC2CCCC2)c1C1CCN(C(=O)OC(C)(C)C)CC1	none (no result: AmpC no deterg)
Cc1[nH]n(-c2nc(-c3ccccc3)cc(=O)[nH]2)c(=O)c1CCO	none
COc1ccc(CNCc2ccc3c(c2)n(C)c(=O)n3C)cc1	none (no result: AmpC no deterg)
O=C(c1ccco1)N1CCN(c2c(-c3ccccc3)c3cc(Cl)ccc3[nH]c2=O)CC1	AmpC inh detg inconclusive
Cc1ccc(-c2nc(CN(CC3CCC3)CC3CCCO3)c(C)o2)s1 (stereo not drawn)	Sm TGR block 56µM
O=C(O)C1C2C=CC(O2)C1C(=O)Nc1ccc2c(c1)OCCO2 (stereo not drawn)	Sm TGR block 35µM, AmpC inh detg inconclusive
COc1ccc(-c2noc(CN3CCCC(OCc4ccccn4)C3)n2)cc1 (stereo not drawn)	Sm TGR block 35µM
COc1cccc(/C=N/NC(=O)c2ccccc2)c1OS(=O)(=O)c1ccccc1	AmpC no deterg 32µM
CCOc1cccc(C2c3c(oc4ccc(F)cc4c3=O)C(=O)N2c2cc(C)ccn2)c1 (stereo not drawn)	none (no result: AmpC no deterg)
Cn1c(SCC(=O)N/N=C/c2ccco2)nc2ccccc21	none
CCc1nnc(SC(CC)C(=O)Nc2cccc(OC)c2)c2cc3oc(C)cc3n12 (stereo not drawn)	none (no result: AmpC no deterg)
COc1ccc(OCC(=O)N(C)Cc2ccccc2)cc1	none
c1ccc(COC2CCCN(Cc3nc(-c4cnccn4)no3)C2)nc1 (stereo not drawn)	Sm TGR block inconclusive
CCSc1ncc(Cl)c(C(=O)Nc2ccc(S(=O)(=O)N3CCCCC3)cc2)n1	none (no result: AmpC no deterg)
Cc1c(Cl)cccc1NC(=O)C(C)n1nc(C)c2c(C)n(-c3ccccc3)nc2c1=O (stereo not drawn)	none (no result: AmpC no deterg)
CN(c1ccccc1)S(=O)(=O)c1cccc(NC(=O)c2ccc(=O)[nH]n2)c1	AmpC no deterg 2µM (no result: Sm TGR block, AmpC inh detg)
O=C(Nc1nnc(-c2ccco2)s1)c1ccccc1	Sm TGR block 25µM
CCCOC(=O)c1ccc(NC(=O)C2C3C=CC(O3)C2C(=O)O)cc1 (stereo not drawn)	Sm TGR block 20µM
CCC(C)NC(=O)c1ccc2c(=O)n3c(nc2c1)CCCCC3 (stereo not drawn)	none (no result: AmpC no deterg)
COc1cccc(-c2nc(SCc3ccc(C)cc3)n3[nH]c(=O)cc3n2)c1	none (no result: AmpC no deterg)
CC(C)c1ccc(NC(=O)C2CCCN(S(=O)(=O)c3ccc(Br)s3)C2)cc1 (stereo not drawn)	none (no result: AmpC no deterg)
CCOc1cc(/C=C(\C#N)C(=O)Nc2ccc(OC)cc2)ccc1OCc1cc(=O)n2nc(CC)sc2n1	none (no result: AmpC no deterg)
O=C(CCc1ccccc1)N(Cc1cccnc1)c1nc2c(F)cc(F)cc2s1	none (no result: AmpC no deterg)
CCc1ccc(-n2c(=O)c3sc4ccccc4c3n(Cc3cccc(F)c3)c2=O)cc1	none (no result: AmpC no deterg)
COC(=O)/C=c1\sc2ncnn2c1=O	Sm TGR block 1.4µM
O=C(Nc1cc(Sc2ccccn2)cc([N+](=O)[O-])c1)c1ccc(Cl)cc1	AmpC no deterg 32µM
CC(=O)N1CCc2cc(Br)cc(S(=O)(=O)N3CCC(C(=O)Nc4ccc(C(C)C)cc4)CC3)c21	none (no result: AmpC no deterg)
COc1ccc(-n2c(SCC(=O)Nc3cccc(C)c3C)nc3c([nH]c4ccccc43)c2=O)cc1	none (no result: AmpC no deterg)
COc1ccc(C2C(C#N)=C(N)Oc3cc(C)n(Cc4ccco4)c(=O)c32)cc1 (stereo not drawn)	Sm TGR block 32µM
Cc1ccc(N2C(=O)C(CC(=O)Nc3ccc(F)cc3)N(CCC3=CCCCC3)C2=O)cc1 (stereo not drawn)	none (no result: AmpC no deterg)
Cc1ccc2nc(-c3ccsc3)c(Nc3ccc(Cl)cc3)n2c1	none (no result: AmpC no deterg)
Cc1ccc(/C=N/N(C)C2=NS(=O)(=O)c3ccccc32)o1	none
CC(C)Oc1ccc(CNC(=O)c2ccc3nc(Cc4ccccc4)oc3c2)cc1	none (no result: AmpC no deterg)
O=C(NC1CCCCC1)N(CCN1CCOCC1)Cc1cc2cc3c(cc2[nH]c1=O)OCCO3	none
O=C(CCS(=O)(=O)c1ccc(Br)cc1)NCCc1ccccc1	Sm TGR block 50µM
C=CCC(c1ccccc1)N(C(C)=O)c1ccco1 (stereo not drawn)	none
Cc1cc(=S)cc(C)n1CCO	Sm TGR block 14µM
COc1ccc(CCNC(=O)CS(=O)Cc2nc(-c3ccccc3F)oc2C)cc1OC (stereo not drawn)	Sm TGR block inconclusive, AmpC inh detg inconclusive
O=c1cc(CN2CCN(Cc3ccccc3)CC2)c2cc3c(cc2o1)CCC3	Sm TGR block 35µM
COc1ccc(-c2onc(C)c2C)cc1S(=O)(=O)Nc1cc(Cl)ccc1C	none (no result: AmpC no deterg)
CCCCN(C)C(=O)c1ccc2c(c1)N(Cc1cccc(F)c1)C(=O)c1ccccc1S2	none (no result: AmpC no deterg)
Cc1ccc(-c2nc(S(=O)(=O)c3ccc(C)cc3)c(N(C)C)o2)cc1	Sm TGR block 2.51µM
O=C(CC1(O)C(=O)Nc2ccccc21)c1ccccc1 (stereo not drawn)	AmpC inh detg inconclusive
